By inhibition is commonly meant the percentage by which the read-out fell short of the control.

Calls of active or inactive are those of the source. How the calls were made is not given here.

The target in the assay is Pantothenate synthetase (Mycobacterium tuberculosis (strain ATCC 25618 / H37Rv)) (UniProt P9WIL5). Nature of the assay: Recombinant Mtb pantothenate synthetase (PanC) inhibitors, coupled enzyme, confirmatory (AID 375).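 Further: 0% = full reaction with vehicle and 100% = no enzyme background.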 To be noted: coupled enzyme assay; at 10 µM, active compounds read high.
Sequence of Pantothenate synthetase (Mycobacterium tuberculosis (strain ATCC 25618 / H37Rv)) (P9WIL5 whole entry, looked up): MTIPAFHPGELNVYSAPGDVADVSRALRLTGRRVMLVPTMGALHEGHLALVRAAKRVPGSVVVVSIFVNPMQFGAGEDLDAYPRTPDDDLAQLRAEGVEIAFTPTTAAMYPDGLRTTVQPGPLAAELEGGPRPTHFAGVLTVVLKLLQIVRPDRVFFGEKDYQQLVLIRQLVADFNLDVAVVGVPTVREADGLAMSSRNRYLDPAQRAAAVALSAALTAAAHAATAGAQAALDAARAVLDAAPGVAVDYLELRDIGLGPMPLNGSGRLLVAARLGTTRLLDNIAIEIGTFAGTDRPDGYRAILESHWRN
Turning to `CCOC(=O)N1CCN(C(=O)COc2ccc(S(=O)(=O)NC(C)C)cc2)CC1`, the inhibition is 0% (inactive).
The result for `CC(=O)Nc1nc(-c2ccccc2)nc(C)c1C(C)=O` reads 1% (inactive); that for `O=C(Nc1cccc(F)c1)C1C2C=CC3(CN(CCCN4CCOCC4)C(=O)C13)O2` (stereo not drawn), 0% (inactive); that for `COC(=O)CN1C(=O)C(O)(CC(=O)c2ccc(C)cc2)c2cc(Br)ccc21` (stereo not drawn), 2% (inactive).
The result for `O=c1c(-c2ccc(F)cc2)coc2c3c(ccc12)OCCO3` reads 11% (inactive); that for `NC(=O)c1sc2nc(N3CCCCC3)c3c(c2c1N)CCCC3`, 0% (inactive); that for `COc1ccccc1-n1c(-c2cccnc2)n[nH]c1=S`, 0% (inactive).
With `O=C(CSc1ccc2nnc(-c3ccccc3)n2n1)N1CCN(c2ccccc2)CC1`, the inhibition is 1% (inactive).
The result for `Clc1ccc(SCCn2ccnc2)cc1` reads 0% (inactive); that for `COCCSc1ccccc1C(=O)Nc1cc(C)on1`, 5% (inactive); that for `CCOC(=O)CSC1=C(C#N)C(=O)NC2(CCCCC2)S1`, 3% (inactive).
The result for `Oc1ccc(/C=C/c2cc(O)cc(O)c2)cc1` reads 0% (inactive).
The result for `CCOc1ccc2nc(NC(=O)C(NS(=O)(=O)c3cccs3)C(C)C)sc2c1` (stereo not drawn) reads 0% (inactive); that for `CCc1ccc(CN(C)CCc2ccccn2)cc1`, 1% (inactive).
Take `CN(C)c1ccc(/C(=N\O)c2ccccc2)cc1`: the inhibition is 0% (inactive).
The result for `CCCCCC(=O)N1CC2(C)CN(C(=O)CCCCC)CC(C)(C1)C2=O` reads 0% (inactive); that for `CC(=O)c1ccc2c3c(cccc13)C(=O)N(c1c(C)nn(C)c1C)C2=O`, 0% (inactive).
The result for `c1csc(-c2nc3nc4ccccc4nc3n2Cc2ccc3c(c2)OCO3)c1` reads 0% (inactive); that for `COc1ccc(NC(=O)C2CCCCN2S(=O)(=O)c2ccc(F)cc2)cc1` (stereo not drawn), 0% (inactive); that for `COc1ccc(C(=O)NC(=O)CSc2nnc(-c3ccco3)n2-c2ccccc2)cc1`, 0% (inactive).
The result for `FC(F)Oc1cccc2cccnc12` reads 6% (inactive).
Regarding `O=C(Nc1ccc(Cc2ccc(NC(=O)N3CCOCC3)cc2)cc1)N1CCOCC1`, the inhibition is 2% (inactive).
The result for `CCSc1ccccc1C(=O)NCc1ccc(S(N)(=O)=O)cc1` reads 0% (inactive).

The values above are taken from PubChem BioAssay.
